Measured values reported in ChEMBL document CHEMBL1961873, “Compounds: GSK PKIS; Assays: Nanosyn kinase panel” (2012).

Key:
[1] = target: T1, Ephrin type-B receptor 2 (Homo sapiens) (UniProt P29323); settings: at 1 µM
T1 sequence (whole entry): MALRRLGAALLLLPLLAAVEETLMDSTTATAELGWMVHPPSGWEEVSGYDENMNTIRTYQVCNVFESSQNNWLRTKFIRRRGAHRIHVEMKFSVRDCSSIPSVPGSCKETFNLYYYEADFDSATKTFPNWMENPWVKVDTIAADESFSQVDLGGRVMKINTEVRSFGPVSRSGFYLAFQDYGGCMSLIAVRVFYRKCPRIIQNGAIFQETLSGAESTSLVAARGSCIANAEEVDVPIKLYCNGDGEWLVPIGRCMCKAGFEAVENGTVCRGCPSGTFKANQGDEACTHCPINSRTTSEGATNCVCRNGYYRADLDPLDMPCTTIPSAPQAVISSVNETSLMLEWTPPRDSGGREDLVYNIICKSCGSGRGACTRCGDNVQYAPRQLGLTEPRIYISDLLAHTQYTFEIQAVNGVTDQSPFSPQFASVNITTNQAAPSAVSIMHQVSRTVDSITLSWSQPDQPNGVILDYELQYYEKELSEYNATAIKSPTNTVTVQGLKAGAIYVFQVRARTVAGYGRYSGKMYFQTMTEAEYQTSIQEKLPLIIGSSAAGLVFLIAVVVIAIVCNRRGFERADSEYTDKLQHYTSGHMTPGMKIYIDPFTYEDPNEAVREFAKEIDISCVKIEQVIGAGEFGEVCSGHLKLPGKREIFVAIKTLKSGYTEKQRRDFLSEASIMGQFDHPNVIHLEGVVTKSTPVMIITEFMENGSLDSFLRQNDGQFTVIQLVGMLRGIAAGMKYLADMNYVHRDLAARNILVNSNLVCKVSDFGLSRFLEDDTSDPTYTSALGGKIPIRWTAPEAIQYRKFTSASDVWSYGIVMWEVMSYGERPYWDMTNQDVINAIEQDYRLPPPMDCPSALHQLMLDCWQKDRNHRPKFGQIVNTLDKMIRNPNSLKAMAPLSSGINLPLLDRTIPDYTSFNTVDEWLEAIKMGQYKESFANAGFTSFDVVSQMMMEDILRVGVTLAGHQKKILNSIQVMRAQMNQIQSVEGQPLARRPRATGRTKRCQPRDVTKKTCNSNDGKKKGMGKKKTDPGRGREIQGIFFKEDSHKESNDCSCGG

[2] = target: T2, Ephrin type-B receptor 3 (Homo sapiens) (UniProt P54753); settings: at 0.1 µM
T2 sequence (whole entry): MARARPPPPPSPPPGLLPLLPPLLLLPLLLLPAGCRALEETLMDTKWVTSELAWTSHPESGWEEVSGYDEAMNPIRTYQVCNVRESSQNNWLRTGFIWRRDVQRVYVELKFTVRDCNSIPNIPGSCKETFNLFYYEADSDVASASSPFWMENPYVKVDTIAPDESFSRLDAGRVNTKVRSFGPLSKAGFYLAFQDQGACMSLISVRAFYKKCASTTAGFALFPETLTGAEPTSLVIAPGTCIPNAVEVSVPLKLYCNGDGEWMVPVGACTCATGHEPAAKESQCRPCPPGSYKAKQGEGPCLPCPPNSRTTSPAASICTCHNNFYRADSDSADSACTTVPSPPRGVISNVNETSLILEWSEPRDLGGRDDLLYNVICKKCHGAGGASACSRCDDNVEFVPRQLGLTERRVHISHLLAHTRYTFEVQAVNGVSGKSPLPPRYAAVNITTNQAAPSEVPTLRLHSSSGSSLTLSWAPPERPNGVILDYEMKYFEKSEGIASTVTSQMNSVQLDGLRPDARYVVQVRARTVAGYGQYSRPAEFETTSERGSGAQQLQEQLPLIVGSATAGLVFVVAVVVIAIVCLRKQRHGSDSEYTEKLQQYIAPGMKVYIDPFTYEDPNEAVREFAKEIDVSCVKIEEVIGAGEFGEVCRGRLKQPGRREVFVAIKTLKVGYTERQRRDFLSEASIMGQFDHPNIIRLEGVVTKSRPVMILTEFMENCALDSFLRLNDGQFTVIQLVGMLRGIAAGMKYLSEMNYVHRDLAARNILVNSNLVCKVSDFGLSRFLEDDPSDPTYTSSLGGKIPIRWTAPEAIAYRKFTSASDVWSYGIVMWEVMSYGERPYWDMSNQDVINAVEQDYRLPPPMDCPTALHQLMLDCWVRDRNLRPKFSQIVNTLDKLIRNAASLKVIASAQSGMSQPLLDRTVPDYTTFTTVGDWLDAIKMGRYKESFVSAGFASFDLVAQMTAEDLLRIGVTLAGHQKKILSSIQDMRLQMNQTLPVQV

[3] = target: T2, Ephrin type-B receptor 3 (Homo sapiens); settings: at 1 µM
[4] = target: T3, Ephrin type-B receptor 4 (Homo sapiens) (UniProt P54760); settings: at 0.1 µM
T3 sequence (whole entry): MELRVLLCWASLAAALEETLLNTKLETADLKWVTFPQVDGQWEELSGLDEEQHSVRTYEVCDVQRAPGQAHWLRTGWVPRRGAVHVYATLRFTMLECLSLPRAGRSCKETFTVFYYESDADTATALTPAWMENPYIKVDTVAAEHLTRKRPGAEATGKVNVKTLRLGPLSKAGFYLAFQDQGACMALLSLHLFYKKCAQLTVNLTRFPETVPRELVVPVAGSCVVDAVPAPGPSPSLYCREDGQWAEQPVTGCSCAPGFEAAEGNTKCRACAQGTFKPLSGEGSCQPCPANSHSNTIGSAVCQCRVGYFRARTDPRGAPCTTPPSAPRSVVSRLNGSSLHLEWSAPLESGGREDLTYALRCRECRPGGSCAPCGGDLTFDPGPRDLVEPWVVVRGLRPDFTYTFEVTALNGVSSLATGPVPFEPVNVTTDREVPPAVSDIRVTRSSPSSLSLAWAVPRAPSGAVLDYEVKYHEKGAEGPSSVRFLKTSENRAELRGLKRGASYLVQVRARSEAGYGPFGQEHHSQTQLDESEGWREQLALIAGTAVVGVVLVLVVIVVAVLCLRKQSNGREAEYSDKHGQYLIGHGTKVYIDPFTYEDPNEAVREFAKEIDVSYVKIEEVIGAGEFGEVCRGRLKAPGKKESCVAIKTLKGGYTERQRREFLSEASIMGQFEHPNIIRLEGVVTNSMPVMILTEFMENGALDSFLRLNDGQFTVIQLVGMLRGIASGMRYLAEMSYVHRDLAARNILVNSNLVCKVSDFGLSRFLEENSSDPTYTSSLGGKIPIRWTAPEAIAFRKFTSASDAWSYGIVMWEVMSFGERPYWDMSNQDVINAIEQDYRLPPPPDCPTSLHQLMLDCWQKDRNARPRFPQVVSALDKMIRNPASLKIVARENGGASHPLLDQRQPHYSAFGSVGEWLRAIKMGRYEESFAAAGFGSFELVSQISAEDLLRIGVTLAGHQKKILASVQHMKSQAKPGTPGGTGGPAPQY

[5] = target: T3, Ephrin type-B receptor 4 (Homo sapiens); settings: at 1 µM
[6] = target: Receptor tyrosine-protein kinase erbB-2 (Homo sapiens) (UniProt P04626); settings: at 0.1 µM
Sequence of Receptor tyrosine-protein kinase erbB-2 (Homo sapiens) (P04626 whole entry): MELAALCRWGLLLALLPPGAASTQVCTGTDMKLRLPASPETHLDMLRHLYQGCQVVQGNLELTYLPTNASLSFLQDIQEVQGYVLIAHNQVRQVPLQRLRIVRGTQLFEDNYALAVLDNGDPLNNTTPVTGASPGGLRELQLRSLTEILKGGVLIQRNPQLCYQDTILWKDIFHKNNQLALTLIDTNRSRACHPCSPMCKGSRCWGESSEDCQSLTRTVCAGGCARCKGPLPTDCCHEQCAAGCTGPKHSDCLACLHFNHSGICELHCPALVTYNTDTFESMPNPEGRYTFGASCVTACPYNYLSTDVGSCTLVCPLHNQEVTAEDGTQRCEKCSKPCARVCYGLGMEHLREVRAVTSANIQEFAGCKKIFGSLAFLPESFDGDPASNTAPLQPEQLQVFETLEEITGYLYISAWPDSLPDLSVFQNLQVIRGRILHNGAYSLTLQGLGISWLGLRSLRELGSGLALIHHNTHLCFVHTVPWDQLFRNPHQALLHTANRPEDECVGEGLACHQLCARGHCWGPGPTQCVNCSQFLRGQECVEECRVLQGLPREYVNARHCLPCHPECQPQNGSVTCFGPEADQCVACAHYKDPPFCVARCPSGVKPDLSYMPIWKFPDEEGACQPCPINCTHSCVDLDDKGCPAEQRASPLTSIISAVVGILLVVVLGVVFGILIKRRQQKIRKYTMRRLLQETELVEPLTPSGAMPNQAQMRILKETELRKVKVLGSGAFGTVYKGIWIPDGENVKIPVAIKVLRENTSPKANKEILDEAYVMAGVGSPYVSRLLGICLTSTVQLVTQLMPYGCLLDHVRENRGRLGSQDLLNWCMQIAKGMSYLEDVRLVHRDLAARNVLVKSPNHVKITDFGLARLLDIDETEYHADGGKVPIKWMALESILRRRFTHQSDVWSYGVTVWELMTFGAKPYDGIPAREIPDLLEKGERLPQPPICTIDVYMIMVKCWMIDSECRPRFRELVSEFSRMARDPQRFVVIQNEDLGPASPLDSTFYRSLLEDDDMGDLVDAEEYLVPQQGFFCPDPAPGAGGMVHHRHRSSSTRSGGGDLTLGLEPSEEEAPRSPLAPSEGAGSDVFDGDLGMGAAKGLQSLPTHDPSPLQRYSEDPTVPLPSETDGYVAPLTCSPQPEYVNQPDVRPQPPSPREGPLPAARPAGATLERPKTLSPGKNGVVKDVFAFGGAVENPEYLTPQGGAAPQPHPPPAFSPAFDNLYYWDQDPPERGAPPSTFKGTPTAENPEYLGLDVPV

[7] = target: Receptor tyrosine-protein kinase erbB-2 (Homo sapiens) (UniProt P04626); settings: at 1 µM
[8] = target: Receptor tyrosine-protein kinase erbB-4 (Homo sapiens) (UniProt Q15303); settings: at 0.1 µM
Sequence of Receptor tyrosine-protein kinase erbB-4 (Homo sapiens) (Q15303 whole entry): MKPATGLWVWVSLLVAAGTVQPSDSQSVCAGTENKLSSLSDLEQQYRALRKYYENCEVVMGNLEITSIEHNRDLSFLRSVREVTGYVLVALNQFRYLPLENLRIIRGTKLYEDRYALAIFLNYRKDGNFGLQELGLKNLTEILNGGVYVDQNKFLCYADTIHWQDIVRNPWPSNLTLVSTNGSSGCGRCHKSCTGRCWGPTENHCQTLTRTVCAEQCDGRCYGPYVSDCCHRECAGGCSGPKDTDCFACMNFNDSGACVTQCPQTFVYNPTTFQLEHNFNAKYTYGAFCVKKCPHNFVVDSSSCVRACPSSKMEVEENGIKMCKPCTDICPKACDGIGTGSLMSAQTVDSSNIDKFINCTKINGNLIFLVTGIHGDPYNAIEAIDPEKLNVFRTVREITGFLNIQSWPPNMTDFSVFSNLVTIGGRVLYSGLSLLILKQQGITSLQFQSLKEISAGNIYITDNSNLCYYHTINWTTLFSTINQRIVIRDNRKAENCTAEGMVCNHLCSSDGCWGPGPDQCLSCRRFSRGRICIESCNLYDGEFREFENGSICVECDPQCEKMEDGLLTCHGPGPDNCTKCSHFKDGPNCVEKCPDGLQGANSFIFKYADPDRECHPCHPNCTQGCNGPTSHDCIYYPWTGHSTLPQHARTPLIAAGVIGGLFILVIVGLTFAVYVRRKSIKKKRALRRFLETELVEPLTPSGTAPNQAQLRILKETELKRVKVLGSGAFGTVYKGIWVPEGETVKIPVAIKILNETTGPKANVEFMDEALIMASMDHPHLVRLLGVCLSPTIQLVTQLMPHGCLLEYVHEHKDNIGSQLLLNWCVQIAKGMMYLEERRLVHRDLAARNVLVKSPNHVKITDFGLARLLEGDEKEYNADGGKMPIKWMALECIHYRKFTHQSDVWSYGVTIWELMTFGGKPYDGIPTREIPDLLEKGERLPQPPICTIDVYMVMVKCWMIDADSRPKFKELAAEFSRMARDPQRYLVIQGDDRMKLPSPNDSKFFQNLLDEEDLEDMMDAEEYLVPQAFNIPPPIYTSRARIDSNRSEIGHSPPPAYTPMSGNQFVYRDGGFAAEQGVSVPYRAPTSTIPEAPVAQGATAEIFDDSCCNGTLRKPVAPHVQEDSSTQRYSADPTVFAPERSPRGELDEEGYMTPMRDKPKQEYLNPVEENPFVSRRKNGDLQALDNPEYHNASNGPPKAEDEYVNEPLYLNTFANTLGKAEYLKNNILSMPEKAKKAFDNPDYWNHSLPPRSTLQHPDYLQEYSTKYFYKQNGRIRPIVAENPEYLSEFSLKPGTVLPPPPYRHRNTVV

[9] = target: Receptor tyrosine-protein kinase erbB-4 (Homo sapiens) (UniProt Q15303); settings: at 1 µM
[10] = target: Tyrosine-protein kinase Fer (Homo sapiens) (UniProt P16591); settings: at 0.1 µM
[11] = target: Tyrosine-protein kinase Fer (Homo sapiens) (UniProt P16591); settings: at 1 µM
[12] = target: Tyrosine-protein kinase Fes/Fps (Homo sapiens) (UniProt P07332); settings: at 0.1 µM
Sequence of Tyrosine-protein kinase Fes/Fps (Homo sapiens) (P07332 whole entry): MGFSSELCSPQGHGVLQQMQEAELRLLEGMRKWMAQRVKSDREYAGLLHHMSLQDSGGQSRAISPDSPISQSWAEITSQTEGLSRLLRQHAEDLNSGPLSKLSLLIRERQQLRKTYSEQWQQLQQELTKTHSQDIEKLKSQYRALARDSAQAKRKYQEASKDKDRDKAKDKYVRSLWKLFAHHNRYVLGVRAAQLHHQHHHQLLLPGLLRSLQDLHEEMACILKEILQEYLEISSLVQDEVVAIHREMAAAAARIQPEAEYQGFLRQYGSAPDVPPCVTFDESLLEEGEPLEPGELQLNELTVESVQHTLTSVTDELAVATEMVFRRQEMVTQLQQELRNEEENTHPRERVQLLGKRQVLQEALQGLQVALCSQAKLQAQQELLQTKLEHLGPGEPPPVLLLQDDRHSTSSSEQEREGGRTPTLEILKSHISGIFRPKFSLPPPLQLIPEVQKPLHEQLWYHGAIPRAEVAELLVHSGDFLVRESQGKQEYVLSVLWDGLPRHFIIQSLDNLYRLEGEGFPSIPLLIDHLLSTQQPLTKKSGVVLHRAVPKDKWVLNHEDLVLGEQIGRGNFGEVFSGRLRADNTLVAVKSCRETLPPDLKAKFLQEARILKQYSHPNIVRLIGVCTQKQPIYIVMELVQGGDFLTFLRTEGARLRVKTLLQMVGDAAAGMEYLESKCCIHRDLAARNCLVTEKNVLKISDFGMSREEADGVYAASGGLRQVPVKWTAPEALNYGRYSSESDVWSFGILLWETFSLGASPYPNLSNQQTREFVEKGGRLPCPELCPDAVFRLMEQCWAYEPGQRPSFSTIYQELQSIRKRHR

[13] = target: Tyrosine-protein kinase Fes/Fps (Homo sapiens) (UniProt P07332); settings: at 1 µM
[14] = target: Fibroblast growth factor receptor 1 (Homo sapiens) (UniProt P11362); settings: at 0.1 µM
Sequence of Fibroblast growth factor receptor 1 (Homo sapiens) (P11362 22-822 limits assumed): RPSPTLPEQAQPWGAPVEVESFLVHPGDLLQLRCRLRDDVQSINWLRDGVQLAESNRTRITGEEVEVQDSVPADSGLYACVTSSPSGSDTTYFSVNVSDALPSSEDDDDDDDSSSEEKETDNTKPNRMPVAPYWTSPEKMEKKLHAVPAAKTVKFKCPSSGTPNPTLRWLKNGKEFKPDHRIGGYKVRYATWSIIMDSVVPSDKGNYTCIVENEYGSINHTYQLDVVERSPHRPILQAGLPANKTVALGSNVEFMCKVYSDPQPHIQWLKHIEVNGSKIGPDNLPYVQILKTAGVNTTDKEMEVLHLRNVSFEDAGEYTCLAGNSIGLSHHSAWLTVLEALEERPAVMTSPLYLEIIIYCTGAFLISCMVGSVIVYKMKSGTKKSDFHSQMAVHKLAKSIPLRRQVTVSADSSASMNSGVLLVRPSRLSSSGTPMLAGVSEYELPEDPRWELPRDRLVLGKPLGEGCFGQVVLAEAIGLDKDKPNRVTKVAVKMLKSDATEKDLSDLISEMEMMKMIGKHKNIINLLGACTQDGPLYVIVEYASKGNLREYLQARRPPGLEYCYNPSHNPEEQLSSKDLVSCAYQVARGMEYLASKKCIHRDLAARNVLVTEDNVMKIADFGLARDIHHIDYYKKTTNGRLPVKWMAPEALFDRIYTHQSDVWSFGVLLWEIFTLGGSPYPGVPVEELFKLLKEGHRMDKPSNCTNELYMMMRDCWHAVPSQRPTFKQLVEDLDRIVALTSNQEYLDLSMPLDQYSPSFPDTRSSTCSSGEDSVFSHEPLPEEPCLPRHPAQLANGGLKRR

[15] = target: Fibroblast growth factor receptor 1 (Homo sapiens) (UniProt P11362); settings: at 1 µM
[16] = target: Fibroblast growth factor receptor 2 (Homo sapiens) (UniProt P21802); settings: at 0.1 µM
[17] = target: Fibroblast growth factor receptor 2 (Homo sapiens) (UniProt P21802); settings: at 1 µM
[18] = target: Fibroblast growth factor receptor 3 (Homo sapiens) (UniProt P22607); settings: at 0.1 µM
[19] = target: Fibroblast growth factor receptor 3 (Homo sapiens) (UniProt P22607); settings: at 1 µM
[20] = target: Fibroblast growth factor receptor 4 (Homo sapiens) (UniProt P22455); settings: at 0.1 µM;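 further: values are mean percent inhibition of FGFR4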
Sequence of Fibroblast growth factor receptor 4 (Homo sapiens) (P22455 22-802 limits assumed): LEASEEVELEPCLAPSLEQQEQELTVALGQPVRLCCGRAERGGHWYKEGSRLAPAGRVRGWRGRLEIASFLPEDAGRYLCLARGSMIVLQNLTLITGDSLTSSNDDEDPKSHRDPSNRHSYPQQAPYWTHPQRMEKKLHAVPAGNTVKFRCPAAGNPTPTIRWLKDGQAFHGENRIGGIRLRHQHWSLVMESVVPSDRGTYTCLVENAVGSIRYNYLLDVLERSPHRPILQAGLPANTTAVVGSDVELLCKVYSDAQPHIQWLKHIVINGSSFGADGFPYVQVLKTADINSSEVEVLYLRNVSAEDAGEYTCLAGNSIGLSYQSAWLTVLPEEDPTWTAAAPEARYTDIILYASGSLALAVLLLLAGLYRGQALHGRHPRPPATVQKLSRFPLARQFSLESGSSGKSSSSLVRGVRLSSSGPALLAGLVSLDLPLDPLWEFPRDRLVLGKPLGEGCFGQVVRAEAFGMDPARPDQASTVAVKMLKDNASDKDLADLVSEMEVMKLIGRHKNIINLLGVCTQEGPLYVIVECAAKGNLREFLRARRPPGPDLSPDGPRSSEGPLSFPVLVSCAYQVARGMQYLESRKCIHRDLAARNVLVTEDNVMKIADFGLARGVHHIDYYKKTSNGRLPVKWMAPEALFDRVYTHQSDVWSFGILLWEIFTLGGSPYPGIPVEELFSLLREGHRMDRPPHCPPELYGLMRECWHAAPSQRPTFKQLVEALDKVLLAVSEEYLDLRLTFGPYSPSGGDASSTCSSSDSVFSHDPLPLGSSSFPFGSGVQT

Structure (SMILES) | inhibition [1] [%] | inhibition [2] [%] | inhibition [3] [%] | inhibition [4] [%] | inhibition [5] [%] | inhibition [6] [%] | inhibition [7] [%] | inhibition [8] [%] | inhibition [9] [%] | inhibition [10] [%] | inhibition [11] [%] | inhibition [12] [%] | inhibition [13] [%] | inhibition [14] [%] | inhibition [15] [%] | inhibition [16] [%] | inhibition [17] [%] | inhibition [18] [%] | inhibition [19] [%] | inhibition [20] [%]
CCN1CCC(CC(=O)Nc2n[nH]c3nnc(-c4cccc(F)c4F)cc23)CC1 | 3.83 | 2.04 | 5.11 | -0.34 | 1.27 | 2.4 | 3.76 | 3.77 | 10.1 | -0.6 | 1.74 | 2.37 | 2.12 | 0.21 | 0.41 | 0.64 | 3.38 | -1.19 | 1.89 | 0.88
CN(C)CCOc1ccc(-c2nc(-c3ccncc3)c(-c3ccc4c(c3)CC/C4=N\O)[nH]2)cc1 | 11.7 | 3.83 | 3.2 | 1.85 | 2.33 | 2.46 | 2.61 | 10 | 15 | 1.86 | 5.81 | 2.16 | 2.53 | 6.05 | 2.14 | 4.67 | 4.48 | 5.89 | 4.69 | 0.23
CCOc1ccc2c(-c3ccnc(Nc4cccc(C(F)(F)F)c4)n3)cnn2n1 | 9.64 | 3.96 | 2.33 | 1.01 | 2.81 | 4.13 | 2.54 | 7.09 | 6.85 | 1.8 | 7.63 | 2.3 | 2.59 | 2.54 | 7.08 | 3.04 | 7.12 | 2.18 | 5.74 | -0.43
c1cc(-c2cnn3nc(N4CCOCC4)ccc23)nc(NC2CC2)n1 | 9.21 | 2.88 | 3.96 | 0.45 | 1.96 | 1.45 | 1.94 | 13.6 | 15.3 | 0.53 | 1.58 | 3.42 | 4.53 | 8.29 | 9.37 | 4.74 | 11.4 | 6.59 | 10.9 | 1.73
Cc1ccc(O)cc1Nc1ccnc2cc(-c3ccccn3)ccc12 | 91.9 | 18.1 | 53.3 | 87.3 | 95.1 | 2.16 | 11.6 | 35.1 | 75.6 | 5.39 | 8.05 | 4.23 | 8.97 | 15.1 | 46.6 | 12.8 | 43.2 | 8.93 | 25.8 | 9.41
CCn1c(-c2nonc2N)nc2cnc(Oc3cccc(NC(=O)c4ccc(N(C)C)cc4)c3)cc21 | 7.72 | 4.18 | 3.26 | 0.67 | 0.71 | 1.13 | -0.18 | 8.23 | 9.63 | 1.16 | 2.5 | 0.77 | 1.31 | 3.11 | 0.12 | -0.14 | 3.9 | 2.5 | 3.54 | 1.51
CN1CCC(n2cnc(-c3ccc(F)cc3)c2-c2ccnc(N)n2)CC1 | 11.7 | 4.01 | 1.1 | 1.15 | 2.9 | 1.81 | 3.61 | 8.28 | 18.6 | 1.42 | 8.24 | 2.63 | 2.33 | -0.33 | -2.26 | 1.68 | 4.49 | 3.51 | 4.31 | 1.4
Fc1ccc(-c2nn3ncccc3c2-c2ccnc(Nc3ccc4c(c3)OCCO4)n2)cc1 | 73.6 |  | 16.2 | 20.1 | 64.8 | 11 | 41.4 | 84.3 | 94.6 | 1.71 | 13.8 | 3.45 | 6.43 | 4.68 | 15.9 | 5.02 | 23.5 | 4.66 | 13.5 | -2
CCn1c(-c2nonc2N)nc2ccccc21 | 10.1 | 5.49 | 2.17 | 1.03 | 1.88 | 0.88 | -2.17 | 12.3 | 12.3 | 5.9 | 8.61 | 3.26 | 2.57 | 2.08 | 2.29 | 0.75 | 4.22 | 2.45 | 2.35 | 0.05
CS(=O)(=O)CCNCc1ccc(-c2ccc3ncnc(Nc4ccc(OCc5ccccc5)c(C(F)(F)F)c4)c3c2)o1 | 5.29 | 2.9 | 3.77 | 3.21 | 3.55 | -0.56 | 10.4 | 9.71 | 33.4 | 4.03 | 1.94 | 3.29 | 3.27 | 1.07 | 5.49 | 3.74 | 6.37 | 4.77 | 5.71 | 2.52
N#Cc1c(NC(=O)CN2CCOCC2)sc2c1CCCC2 | 12.9 | 4.21 | 4.07 | 2.41 | 0.41 | 2.23 | 4.83 | 7 | 5.12 | 8.53 | 9.05 | 3.37 | 6.23 | 4.57 | 3.5 | 3.03 | 7.88 | 3.63 | 6.45 | -0.36
Cc1cccc2c1NC(=O)/C2=N\Nc1ccc(S(N)(=O)=O)cc1 | 5.1 | 5.12 | 2.12 | 1.36 | 2.09 | 0.78 | 1.05 | 11.5 | 11 | 1.4 | 0.93 | 2.06 | 2.97 | 6.31 | 5.84 | 7.75 | 3.25 | 3.97 | 3.33 | 2.12
COc1ccc(-c2cc(-c3c[nH]nc3-c3ccccn3)ccn2)cc1 | 10.2 | 4.76 | 2.2 | 2.71 | 2.68 | 2.88 | 6.13 | 9.37 | 10.6 | 3.16 | 7.83 | 3.39 | 3.93 | 1.12 | -0.51 | 1.91 | 4.55 | 8.17 | 5.23 | -2.23
